Assay [1] addresses 6-phosphogluconate dehydrogenase, decarboxylating (Homo sapiens) (UniProt P52209). Kind of assay: 6PGD enzyme inhibitors, primary screen, biochemical, human, recombinant enzyme, NADPH absorbance (AID 1159550). Conditions: recombinant 6PGD, NADPH absorbance 341 nm; at 10 µM; stronger effect = higher value.
A short description of assay [2]: differential killing of epithelial or mesenchymal cells, primary screen, imaging, PC-3E GFP, TEM4-18 mCherry, co-culture (AID 1345086;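 active = compounds killing one labelled cell type while sparing the other, by normalised counts and ratio limits, not self-fluorescent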;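 as to all read-outs here: cells exposed to compound for 72 h before imaging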;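 as to red/green cell ratio (normalised): normalised mesenchymal count divided by normalised epithelial count so high means epithelial killing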). The note with it: imaging cell counts, at 1 µM; for red/green cell ratio (normalised): actives lie on both sides, counts scaled to control wells, 1 = unselective.
Assay [3] concerns the target Mitogen-activated protein kinase 7 (Homo sapiens) (UniProt Q13164). Kind of assay: ERK5 transactivation activators in reporter cells, primary screen, cell-based, HTS (AID 1508626;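 active = luciferase signal above three times the same-plate solvent-only control wells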;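 also: luciferase driven by Gal4-ERK5 fusion binding five Gal4 sites before minimal TATA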). The note with it: HeLa Gal4-ERK5 transactivation, 18 h, at 5 µM, stronger effect = higher value.
Assay [4] in a line: liver-stage malaria parasite growth inhibition, primary screen, cell-based, HepG2, luciferase luminescence, HepG2 viability (AID 624349; in the data active = parasite load remaining mostly below about 12%, no sharp cut-off; inactive = mostly above about 10%;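 also: 100% = mean of DMSO negative control wells on the same plate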). Conditions: P. berghei liver stage in HepG2, luciferase luminescence, concentration not given here; parasite load remaining: stronger effect = lower value; viability: measured here: HepG2 viability without parasites.
A short description of assay [5]: sensitizers of A549 cells to miR-34 induction, primary screen, imaging, A549 dox-inducible miR-34, nuclei and caspase counts (AID 1347080;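 active = compounds whose cell count with miR-34 switched on is under 0.7 times the count with it off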). Conditions: A549 miR-34 inducible, Hoechst nuclei count, 48 h.
Assay [6] in a line: survival rescue of mitochondrial mutant cells in low glucose, primary screen, MELAS cybrids, Rieske KO mouse fibroblasts, CellTiter-Glo (AID 1508586;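 active = mean z-score across replicates of 1.96 or higher in either the MELAS or the Rieske mutant cell line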;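 also: z relative to plate mean and SD of compound and empty wells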).
The nature of assay [7]: growth inhibition of DIPG glioma cells, dose response, cell-based, JHH-DIPG-1, MIPE4.0, CellTiter-Glo, qHTS (AID 1347062; cut-off not given, nearly all actives have AC50 up to about 27 µM). The note with it: JHH-DIPG-1 viability, CellTiter-Glo ATP luminescence.
Assay [8] deals with NAD(+) hydrolase SARM1 (Homo sapiens) (UniProt Q6SZW1). Kind of assay: SARM1 TIR NADase inhibitors, cell lysate, NAD-Glo luminescence (AID 1508614;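 active = compound whose remaining NAD level is above about 45 nM, limit read from the data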;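 also: higher remaining NAD means stronger inhibition of SARM1 NADase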). Conditions: SAM-TIR HEK293T lysate NADase, at 1 µM, stronger effect = higher value.
NAD(+) hydrolase SARM1 (Homo sapiens), sequence (Q6SZW1 whole entry, looked up): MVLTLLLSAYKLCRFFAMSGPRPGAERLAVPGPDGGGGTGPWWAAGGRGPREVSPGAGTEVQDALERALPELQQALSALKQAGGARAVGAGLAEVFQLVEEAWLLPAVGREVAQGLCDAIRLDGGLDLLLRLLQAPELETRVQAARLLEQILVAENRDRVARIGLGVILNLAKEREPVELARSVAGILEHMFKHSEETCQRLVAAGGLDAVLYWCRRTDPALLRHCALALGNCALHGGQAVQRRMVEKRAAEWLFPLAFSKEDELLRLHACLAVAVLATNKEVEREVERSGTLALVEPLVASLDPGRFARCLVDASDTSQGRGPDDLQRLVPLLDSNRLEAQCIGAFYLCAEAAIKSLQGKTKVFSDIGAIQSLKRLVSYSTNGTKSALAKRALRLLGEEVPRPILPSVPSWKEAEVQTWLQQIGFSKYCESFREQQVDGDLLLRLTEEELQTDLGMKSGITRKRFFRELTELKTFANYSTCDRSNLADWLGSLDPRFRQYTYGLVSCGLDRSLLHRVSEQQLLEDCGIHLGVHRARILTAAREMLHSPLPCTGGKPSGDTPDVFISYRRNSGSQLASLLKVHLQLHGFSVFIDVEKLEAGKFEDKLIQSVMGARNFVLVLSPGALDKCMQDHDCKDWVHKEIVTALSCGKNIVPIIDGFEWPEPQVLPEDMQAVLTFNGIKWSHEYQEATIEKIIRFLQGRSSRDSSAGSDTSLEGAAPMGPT
Assay [9] is described as follows: viability rescue of complex I mutant cybrids, primary screen, cell-based, galactose medium, ATP luminescence (AID 1645843;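 active = z-score of at least 1.8 in each of two replicates, scored against plate mean and spread of sample wells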;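 also: positive z means more ATP and so rescue of galactose-driven cybrid death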). Conditions: complex I mutant cybrid cells, 72 h, stronger effect = higher value.
The mark [10] stands for this setting: measured here: epithelial PC-3E GFP cell survival.
Where [11] appears, read: measured here: mesenchymal TEM4-18 mCherry cell survival.
Setting [12] is: stronger effect = lower value, cell number ratio, induced over uninduced.
Setting [13] is: measured here: relative caspase fold change +Dox/-Dox.
Where [14] appears, read: measured here: total cells with miR-34 induction, stronger effect = lower value.
The mark [15] stands for this setting: measured here: total cells without miR-34 induction.
Where [16] appears, read: MELAS cybrid survival, CellTiter-Glo 48 h, stronger effect = higher value.
The mark [17] stands for this setting: Rieske KO mouse fibroblast survival, CellTiter-Glo 72 h.

Values joined by “and” are separate entries in the source; they are usually repeats but may differ in a detail not shown here. Equal entries are not always repeated. Inconclusive results are not listed. The source holds several records for some structures; these can differ, active in one and inactive in another. Active and inactive are the calls of the source.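 The calls were made as follows, unless noted: active = at least 20% inhibition of 6-phosphogluconate dehydrogenase activity; inactive = the rest.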

6-phosphogluconate dehydrogenase, decarboxylating (Homo sapiens), sequence (P52209 whole entry, looked up): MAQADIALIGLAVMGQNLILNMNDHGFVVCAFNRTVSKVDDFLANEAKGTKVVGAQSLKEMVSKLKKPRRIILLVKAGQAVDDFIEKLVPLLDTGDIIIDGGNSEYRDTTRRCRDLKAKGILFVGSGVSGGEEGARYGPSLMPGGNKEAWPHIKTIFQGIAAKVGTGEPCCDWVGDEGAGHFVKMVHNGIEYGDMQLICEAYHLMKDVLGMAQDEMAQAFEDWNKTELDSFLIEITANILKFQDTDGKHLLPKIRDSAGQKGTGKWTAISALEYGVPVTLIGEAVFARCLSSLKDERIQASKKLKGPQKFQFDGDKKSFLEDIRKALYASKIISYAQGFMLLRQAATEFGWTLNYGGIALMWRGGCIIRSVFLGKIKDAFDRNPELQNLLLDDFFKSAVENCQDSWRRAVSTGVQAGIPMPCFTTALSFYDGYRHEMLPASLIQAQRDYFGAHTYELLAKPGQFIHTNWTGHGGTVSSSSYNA
Mitogen-activated protein kinase 7 (Homo sapiens), sequence (Q13164 whole entry, looked up, the tested form may be a part): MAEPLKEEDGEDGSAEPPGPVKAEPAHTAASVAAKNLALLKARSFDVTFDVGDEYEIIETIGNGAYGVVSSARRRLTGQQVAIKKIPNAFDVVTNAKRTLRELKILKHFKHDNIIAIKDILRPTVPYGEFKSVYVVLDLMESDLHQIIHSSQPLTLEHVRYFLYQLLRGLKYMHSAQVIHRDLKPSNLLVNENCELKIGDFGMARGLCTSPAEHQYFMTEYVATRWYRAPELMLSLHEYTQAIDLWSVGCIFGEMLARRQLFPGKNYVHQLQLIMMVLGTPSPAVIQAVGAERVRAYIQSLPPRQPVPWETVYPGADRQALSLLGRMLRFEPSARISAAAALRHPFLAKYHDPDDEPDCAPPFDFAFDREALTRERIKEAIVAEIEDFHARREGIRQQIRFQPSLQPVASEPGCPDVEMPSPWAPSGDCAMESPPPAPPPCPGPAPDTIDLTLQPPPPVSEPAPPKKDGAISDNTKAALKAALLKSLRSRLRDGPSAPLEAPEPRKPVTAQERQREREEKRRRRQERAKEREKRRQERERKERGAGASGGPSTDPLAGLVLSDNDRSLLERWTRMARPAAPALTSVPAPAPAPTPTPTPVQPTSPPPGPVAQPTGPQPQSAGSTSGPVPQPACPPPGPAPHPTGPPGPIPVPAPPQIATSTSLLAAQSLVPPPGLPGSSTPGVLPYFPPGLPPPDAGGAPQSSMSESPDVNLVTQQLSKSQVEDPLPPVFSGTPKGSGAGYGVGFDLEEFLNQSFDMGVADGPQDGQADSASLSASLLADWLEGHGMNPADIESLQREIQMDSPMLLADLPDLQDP

Consider `Cc1cc(OC(=O)c2c(C)cc(O)cc2O)cc(O)c1C(=O)O`, for which the inhibition in [1] is 1.29% (inactive). Besides, the red/green cell ratio (normalised) in assay [2] is 0.82 (inactive). Moreover, the normalised cell number in assay [2] (setting [10]) stood at 1.06; in [2] (setting [11]), 0.87. Besides, in assay [3], the luciferase signal is 12 AU (inactive).

For the compound `COc1cc(C(C)=O)cc(OC)c1O`, the inhibition in assay [1] was -40.3% (inactive). Further, in assay [2], the red/green cell ratio (normalised) is 1.05 (inactive). Moreover, the normalised cell number in assay [2] (setting [10]) came out at 0.87; in [2] (setting [11]) it was 0.91. Also, in assay [3], the luciferase signal was 64 AU (inactive).

Regarding `COc1ccc([C@@H]2CC(=O)c3c(O)cc(O[C@@H]4O[C@H](CO[C@@H]5O[C@@H](C)[C@H](O)[C@@H](O)[C@H]5O)[C@@H](O)[C@H](O)[C@H]4O)cc3O2)cc1O`, the parasite load remaining in [4] is 169% (inactive). Moreover, the viability in assay [4] was 116%. Also, in assay [1], the inhibition was 1.33% (inactive). Further, the results for the fold change in assay [5] (setting [12]) and in [5] (setting [13]) were 0.851 (inactive) and 2.5, respectively. Further, the cell count was found to be 8600 in assay [5] (setting [14]) and 10100 in [5] (setting [15]). Moreover, the z-score in [6] (setting [16]) was -0.52 (inactive); in [6] (setting [17]) it was -0.165. Moreover, the luciferase signal in assay [3] is 88 AU (inactive).

With `C[C@H]1C[C@H]2[C@@H]3CCC4=CC(=O)C=C[C@]4(C)[C@@]3(F)[C@@H](O)C[C@]2(C)[C@@]1(O)C(=O)CO`, the parasite load remaining in [4] was 183% (inactive) and 101% (inactive). The viability in [4] was 104% and 71.8%. Moreover, the inhibition in assay [1] was -0.85% (inactive). In assay [7], the call was inactive. For the same compound, the fold change in [5] (setting [12]) is 0.813 (inactive); in assay [5] (setting [13]), 1.45. Moreover, the cell count turned out to be 6320 in assay [5] (setting [14]) and 7770 in [5] (setting [15]). In addition, the z-score in assay [6] (setting [16]) was -0.582 (inactive); in assay [6] (setting [17]), -0.299. For the same compound, the remaining NAD in assay [8] was 10 nM (inactive). Besides, the luciferase signal in assay [3] is 80 AU (inactive).

As for `CC(C)(O)CC[C@@H](O)[C@](C)(O)[C@H]1CC[C@@]2(O)C3=CC(=O)[C@@H]4C[C@@H](O)[C@@H](O)C[C@]4(C)[C@H]3CC[C@]12C`, the inhibition in assay [1] was 8% (inactive). In addition, in [7], the compound was classed as inactive. Besides, the luciferase signal in [3] was 60 AU (inactive).

`O=C(O)C1=CCCNC1`: in [1], the inhibition is -3.98% (inactive). The fold change in assay [5] (setting [12]) is 0.989 (inactive) and 0.96 (inactive); in assay [5] (setting [13]), 0.827 and 0.802. Also, the cell count is 8890 and 8940 in assay [5] (setting [14]); 8980 and 9310 in assay [5] (setting [15]). In addition, the luciferase signal in assay [3] is 48 AU (inactive). Besides, the z-score in assay [9] was 0.54 (inactive) and -0.25 (inactive).

Take `C=C(C)[C@@H]1CC[C@]2(C(=O)O)CC[C@]3(C)[C@H](CC[C@@H]4[C@@]5(C)CC[C@H](O)C(C)(C)[C@@H]5CC[C@]43C)[C@@H]12`: the parasite load remaining in assay [4] was -8.09% (active) and 64% (inactive). Also, in assay [4], the viability was 99.2% and 78.2%. The inhibition in assay [1] is 0.445% (inactive). For the same compound, the call in [7] was inactive. In addition, the fold change in assay [5] (setting [12]) is 0.792 (inactive) and 1.12 (inactive); in assay [5] (setting [13]), 1.41 and 0.964. In addition, the cell count in assay [5] (setting [14]) was 5780 and 2010; in assay [5] (setting [15]), 7300 and 1790. Also, in [3], the luciferase signal was 64 AU (inactive).

Turning to `O=C1c2c(O)cccc2[C@H]([C@@H]2O[C@H](CO)[C@@H](O)[C@H](O)[C@H]2O)c2cc(CO)cc(O)c21`, the inhibition in assay [1] was -1.53% (inactive). Moreover, the compound was classed as inactive in [7]. In addition, the remaining NAD in assay [8] was 10 nM (inactive). Moreover, the luciferase signal in [3] was 44 AU (inactive).

Consider `COc1ccc(-c2cc(=O)c3c(O)cc(O[C@@H]4O[C@H](CO[C@@H]5O[C@@H](C)[C@H](O)[C@@H](O)[C@H]5O)[C@@H](O)[C@H](O)[C@H]4O)cc3o2)cc1O`, for which the inhibition in [1] is 7.55% (inactive). Moreover, the result in assay [7] was inactive. In addition, the z-score in assay [6] (setting [16]) is 0.526 (inactive); in assay [6] (setting [17]), 0.0112. The remaining NAD in [8] is 10 nM (inactive). For the same compound, the luciferase signal in assay [3] was 80 AU (inactive).

In the case of `COc1cccc(OC)c1OCCNCC1COc2ccccc2O1` (configuration not stated), the inhibition in assay [1] was 18.8% (inactive). For the same compound, the fold change is 0.967 (inactive) and 0.92 (inactive) in assay [5] (setting [12]); 1.13 and 0.877 in assay [5] (setting [13]). Besides, the cell count is 8030 and 7680 in assay [5] (setting [14]); 8310 and 8340 in assay [5] (setting [15]). In addition, in assay [9], the z-score was -0.59 (inactive) and -0.815 (inactive).
